Experimental data published in ChEMBL document CHEMBL3988442, “University of Dundee, Small-Polar-MMV Screening Library” (2021).

Assays:
[1] = target: T1, Aspartate--tRNA(Asp/Asn) ligase (Mycobacterium tuberculosis (strain ATCC 25618 / H37Rv)) (UniProt P9WFW3); experiment: Assay for Asp RNA synthetase-1 from Mycobacterium tuberculosis; type: functional; parameters: scale not given: direction of the effect not stated beside the values; details: 30 µM; note: in the data most compounds retested in dose-response had high values
T1 sequence (whole entry): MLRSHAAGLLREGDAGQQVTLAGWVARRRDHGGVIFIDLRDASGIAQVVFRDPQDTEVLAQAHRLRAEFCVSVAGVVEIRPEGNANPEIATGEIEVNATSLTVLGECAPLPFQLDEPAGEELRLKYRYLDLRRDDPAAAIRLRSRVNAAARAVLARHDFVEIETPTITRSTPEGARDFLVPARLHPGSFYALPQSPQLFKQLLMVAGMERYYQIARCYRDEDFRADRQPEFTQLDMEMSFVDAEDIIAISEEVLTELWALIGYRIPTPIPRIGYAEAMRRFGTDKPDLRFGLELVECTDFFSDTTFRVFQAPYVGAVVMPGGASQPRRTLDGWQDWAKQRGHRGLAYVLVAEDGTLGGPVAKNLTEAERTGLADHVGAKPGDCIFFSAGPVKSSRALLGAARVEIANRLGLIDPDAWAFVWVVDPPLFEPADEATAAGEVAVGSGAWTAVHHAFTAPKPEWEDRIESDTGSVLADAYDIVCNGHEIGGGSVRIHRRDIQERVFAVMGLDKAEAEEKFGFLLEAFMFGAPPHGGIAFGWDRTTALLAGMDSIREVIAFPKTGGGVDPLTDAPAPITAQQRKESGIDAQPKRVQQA

[2] = target: Shiga toxin 2 (Escherichia coli O157:H7) (UniProt P09385+P09386); experiment: E. coli 0.157:H7 Shiga Toxin SOP - stx2 screening assay; type: functional; parameters: scale not given: direction of the effect not stated beside the values; details: 30 µM

Structure (SMILES) | Percent Effect [1] | Percent Effect [2]
CCCn1nccc1C(=O)N1CCCN(CCCc2ccccc2)CC1 | -3.6% | -14.4%
CCn1ccnc1CN1CCCN(C(=O)c2cccc(C#N)c2)CC1 | 0.189% | -8.53%
CC(=O)N1CCC(Cc2cnc(-c3c(C)nn(C)c3C)cn2)C1 (stereo not given) | -3.46% | -8.45%
COc1ccccc1OCC(=O)NCC(O)(c1ccccc1)C1CC1 (stereo not given) | -1.26% | 6.19%
NC(=O)NCC(=O)N1C[C@H]2CC[C@@H]1CN(Cc1ccccc1)C2 | 15.6% | -8.55%
c1coc(-c2nnc(CN3CCOC(Cn4cccn4)C3)o2)c1 (stereo not given) | -4.34% | 3.23%
O=C(Cn1c(=O)n(Cc2ccco2)c2ncccc21)NC1CCCCC1 | -3.2% | -5.4%
COc1ccc(-n2nnc(C(=O)NC(C)C)c2C2CC2)cc1 | -4.62% | 10.4%
CCc1nnc2n1CCN(C(=O)c1ccc3[nH]cnc3c1)C2 | -2.2% | -13.3%
NC(=O)N1CCC2(CC1)CN(Cc1cccnc1)C(=O)CO2 | 0.66% | -1.38%
O=C(NCc1ccccn1)[C@@H]1CCO[C@@H]2CCN(Cc3ccoc3)C[C@H]21 | 7.04% | 4.93%
O=C(O)c1c[nH]c2cc(NS(=O)(=O)c3cccc(Cl)c3F)ccc12 | 2.61% | 12.3%
CC(NC(=O)N(C)Cc1ccncc1)c1nncn1C (stereo not given) | -5.91% | -0.749%
Cc1nc(C)n(CC2CCCN2CCCOc2ccc(F)cc2)n1 (stereo not given) | -8.6% | 0.578%
COc1c(CNCc2cccc(CN(C)C)c2)c(C)nn1C | -1.85% | 13.1%
CCNC(=O)N1CCN(C(=O)c2cc(Cl)cc3cccnc23)CC1 | -3.21% | -11.9%
CN1CC(=O)N(c2ccsc2)CC12CCN(C(=O)c1ccccc1)C2 (stereo not given) | 2.85% | -3.66%
COCC(=O)NCCn1ccc2c(OC)cccc21 | -1.31% | -26.2%
CC(C)c1nc(C2CCCN2C(=O)c2cnc[nH]2)no1 (stereo not given) | 0.204% | 26.7%
O=C(NCC1CCS(=O)(=O)C1)c1sccc1-c1ccc(F)cc1 (stereo not given) | -1.09% | -3.87%
CN1CCC/C1=N\S(=O)(=O)c1ccc(NC(=O)c2cccs2)cc1 | -0.972% | -166%
CC(C)N1CCC(Cc2cc(-c3cccc(C(=O)O)c3)ncn2)C1 (stereo not given) | -2.43% | 2.16%
O=C(c1ccoc1)N1CC[C@@H]2[C@H]1CCC(=O)N2c1ccccc1 | 1.49% | 1.4%
Cc1occc1C(=O)N1CC[C@@H](N2CCOCC2)[C@@H]1Cc1ccccc1 | 7.49% | 6.03%
CC(Cn1cccn1)NC(=O)Nc1nccs1 (stereo not given) | -0.364% | 2.8%

Structure (SMILES) | Percent Effect [1] | Percent Effect [2]
CS(=O)(=O)N1CCC(c2nnc3ccc(C(=O)N4CCCC4)cn23)C1 (stereo not given) | 2% | -10.4%
O=C(c1ccc(Br)o1)N1CCN(Cc2ccc(OC(F)(F)F)cc2)CC1 | -5.95% | 16.1%
Cc1cnn(CCNCc2nc(-c3ccccc3Cl)no2)c1 | -2.88% | -10.8%
COCc1cc(NCCc2ccc(F)cc2)n2nccc2n1 | 4.6% | 4.14%
Cc1cc(C)n(CC2CCCN2CCc2ccncc2)n1 (stereo not given) | -1.26% | -7.41%
Cn1cc(CC2CCN(C(=O)NCCc3cccc(O)c3)C2)cn1 (stereo not given) | -5.03% | -12.2%
Cc1csc(C2CCCN(C(=O)c3ccc(=O)n(C)n3)C2)n1 (stereo not given) | 3.09% | -15.3%
CC(=O)N(Cc1noc(C2CC2)n1)C1CCN(Cc2cccnc2)C1 (stereo not given) | -2.42% | 12.6%
O=C(c1cc(Cl)c2c(c1)OCCO2)N1CCCC(n2cncn2)C1 (stereo not given) | -7.78% | 10.4%
CN(Cc1ccsc1)C(=O)Nc1ccc(S(=O)(=O)N(C)C)cc1 | 0.428% | -3.75%
CS(=O)(=O)N1CCc2nc(NC(=O)Nc3c(F)cccc3F)sc2C1 | -4.11% | 4.52%
CCc1nc(C2CCCN2C(=O)CCCn2cccn2)no1 (stereo not given) | -0.232% | -5.5%
CCn1nc2c(cc1=O)CN(Cc1nc(CCOC)no1)CC2 | 2.21% | -7.6%
CN(C)c1cc(CNC(=O)Nc2ccc(S(C)(=O)=O)nc2)ccn1 | -1.23% | -117%
CCC1=N[C@@]2(CC[C@@H]3CN(C(=O)Nc4ccc(F)cc4)C[C@@H]32)C(=O)N1 | 0.408% | 5.29%
CCOc1ccnc(N2CCN(C(=O)c3cccnc3O)CC2)n1 | -5.14% | 6.95%
Cn1ncc2c(N3CCN(C(N)=O)CC3)nc(C3CCCC3)nc21 | 1.25% | -24.2%
CCc1nc(C2CCCN2CCCS(=O)(=O)c2ccccc2)no1 (stereo not given) | -4.39% | -9.14%
COc1ccc(OC)c(C(O)CN2CC(n3cccn3)C2)c1 (stereo not given) | -0.9% | 21.2%
Cc1ccc(NC(=O)c2n[nH]c(-n3cnnc3)n2)cc1C | 4.15% | -18.5%
COC(=O)CCC(=O)N1CCC2(CN(Cc3cccc(F)c3)C2)C1 | 8.76% | 2.07%
CCOCC1CN(Cc2cccc(C#N)c2)Cc2nccn2C1 (stereo not given) | -2.92% | -10.3%
O=C(c1ccc(C(F)(F)F)nc1)N1CCCC(n2cncn2)C1 (stereo not given) | -4.88% | -8.71%
CC(C)c1nc(C2CCCN2Cc2ccccc2C#N)no1 (stereo not given) | -6.4% | -29.9%
CCCn1ccc2ccc(NC(=O)N(C)CCOC)cc21 | -4.94% | -13.1%
